According to PubChem BioAssay:
Unmarked numbers belong to inactive results. Active and inactive are the calls of the source. Cut-off read from the data, not from the text of the source, unless noted: active = inhibition above about 36%; inactive = the rest.

Columns and labels:
[1] = test system: transactivating tegument protein VP16 (Human herpesvirus 1); experiment: VP16 transactivation reporter inhibitors, counter-screen for SRC2 inhibitor project, cell-based, luminescence, single concentration (AID 652007); conditions: cell-based VP16 transactivation luciferase reporter, at 8.9 µM, active compounds read high
[2] = biological target: Nuclear receptor coactivator 2 (Homo sapiens) (UniProt Q15596); experiment: SRC2 coactivator transcriptional activity inhibitors, confirmation, cell-based, luminescence, HEK293, triplicate (AID 652008;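 active = mean inhibition above 46.5%, the solvent-only control mean plus 3 SD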;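 note: 0% = DMSO-treated cells and 100% = Gossypol at 36 µM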); conditions: HEK293 GAL4-SRC2 luciferase reporter, at 8.9 µM, active compounds read high
Sequence of Nuclear receptor coactivator 2 (Homo sapiens) (Q15596 whole entry, looked up, the tested form may be a part): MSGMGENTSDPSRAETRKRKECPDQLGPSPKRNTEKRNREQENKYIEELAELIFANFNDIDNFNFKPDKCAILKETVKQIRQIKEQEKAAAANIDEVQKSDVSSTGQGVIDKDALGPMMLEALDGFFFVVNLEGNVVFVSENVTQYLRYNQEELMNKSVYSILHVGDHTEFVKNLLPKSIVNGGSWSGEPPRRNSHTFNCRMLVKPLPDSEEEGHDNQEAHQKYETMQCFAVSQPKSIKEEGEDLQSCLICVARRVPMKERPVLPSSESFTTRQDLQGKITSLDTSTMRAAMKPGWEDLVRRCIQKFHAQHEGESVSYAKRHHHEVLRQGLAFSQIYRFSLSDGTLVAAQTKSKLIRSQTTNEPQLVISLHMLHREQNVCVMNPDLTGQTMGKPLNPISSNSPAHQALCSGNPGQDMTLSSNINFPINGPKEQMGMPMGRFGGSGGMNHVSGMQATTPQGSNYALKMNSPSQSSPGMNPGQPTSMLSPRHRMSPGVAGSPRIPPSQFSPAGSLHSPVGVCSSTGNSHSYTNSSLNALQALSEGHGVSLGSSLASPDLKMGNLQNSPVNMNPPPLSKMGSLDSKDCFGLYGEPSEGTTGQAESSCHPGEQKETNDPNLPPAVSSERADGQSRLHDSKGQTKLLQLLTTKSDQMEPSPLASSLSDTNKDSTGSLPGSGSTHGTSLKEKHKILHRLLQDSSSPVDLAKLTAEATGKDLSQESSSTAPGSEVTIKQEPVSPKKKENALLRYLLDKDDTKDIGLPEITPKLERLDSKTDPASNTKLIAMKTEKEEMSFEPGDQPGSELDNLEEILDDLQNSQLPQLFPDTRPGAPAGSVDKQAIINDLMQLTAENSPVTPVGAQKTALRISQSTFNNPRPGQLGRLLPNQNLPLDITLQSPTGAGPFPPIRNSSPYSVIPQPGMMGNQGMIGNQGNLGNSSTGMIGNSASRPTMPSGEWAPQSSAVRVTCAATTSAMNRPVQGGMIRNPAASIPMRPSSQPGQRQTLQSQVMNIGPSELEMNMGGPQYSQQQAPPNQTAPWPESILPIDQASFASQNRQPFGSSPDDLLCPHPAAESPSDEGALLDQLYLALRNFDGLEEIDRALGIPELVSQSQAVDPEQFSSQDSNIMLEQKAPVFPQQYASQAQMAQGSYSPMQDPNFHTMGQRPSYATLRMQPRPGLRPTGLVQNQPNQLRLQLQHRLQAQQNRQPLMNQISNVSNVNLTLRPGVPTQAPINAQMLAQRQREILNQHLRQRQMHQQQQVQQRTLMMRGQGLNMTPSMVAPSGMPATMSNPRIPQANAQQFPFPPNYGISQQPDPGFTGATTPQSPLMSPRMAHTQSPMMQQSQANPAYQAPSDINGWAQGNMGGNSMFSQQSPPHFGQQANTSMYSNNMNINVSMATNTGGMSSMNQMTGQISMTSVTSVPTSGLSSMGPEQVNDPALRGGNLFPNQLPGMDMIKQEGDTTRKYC

Structure (SMILES) | inhibition [1] | inhibition [2]
Clc1cccc(CN2CCN(c3ncc(Cc4ccccc4)cn3)CC2)c1Cl | -0.77% | 24.5%
NC(=O)C1CCN(CCS(=O)(=O)c2ccc(Cl)cc2)CC1 | -1.09% | -24.6%
CCOc1cc(/C=C/C(=O)c2ccc3c(c2)OCCO3)ccc1OCC(=O)N(C)C | 2.55% | 16.2%
C=CCN(CC=C)C(=O)c1cccc(S(=O)(=O)N2c3ccccc3CC2C)c1 (configuration not stated) | 24.9% | 28.7%
CS(=O)(=O)N(Cc1ccccc1Cl)c1ccc(C(=O)NCc2cccnc2)cc1 | -10.9% | 35.5%
COc1ccc(C(=O)NC(=C(Cl)Cl)S(=O)(=O)c2ccc(C)cc2)cc1 | 3.97% | 36.6%
O=C(NCCCN1CCN(c2ccccc2)CC1)C1CCCN(c2ncnc3c2nc2n3CCCCC2)C1 (configuration not stated) | 6.18% | -21.6%
Nc1nonc1-n1nnc(C(=O)N/N=C/c2ccccc2Br)c1CN1CCCC1 | -7.5% | -12.4%
CN(/C(=N\S(=O)(=O)c1ccccc1)c1ccccc1)c1ccc(O)cc1 | -3.87% | -40.4%
CCOC(=O)CSc1[nH]c2cc(OC)ccc2c1[N+](=O)[O-] | -31.1% | 3.3%
COc1cc(/C=C2\CC/C(=C\c3cc(OC)c(O)c(OC)c3)C2=O)cc(OC)c1O | -70.7% | -13%
O=C1/C(=C/c2ccncc2)CCC/C1=C\c1ccncc1 | 89.1% (active) | 98.1% (active)
CCOc1ccc(-n2c(C)nc3cc(C(=O)NCC4CCCO4)ccc32)cc1 (configuration not stated) | -16.6% | -3.58%
CCOC(=O)[C@]12CCCC=C1N(Cc1cccc3ccccc13)C(=O)[C@H](CC(=O)N1CCOCC1)C2 | -7.43% | -11%
CC(=O)Nc1cc(=O)c2cccnc2[nH]1 | -8.33% | -9.24%
Cc1ccc(S(=O)(=O)C[C@@H]2OC[C@H](C)N2S(=O)(=O)c2ccc(C)cc2)cc1 | 1.93% | -6.07%
COc1ccccc1/C=C/C1(C(=O)NC2CCCC2)CC(=O)N1c1ccc(F)cc1 (configuration not stated) | 19.7% | 49.2% (active)
CC(=O)c1ccc(OCCCC(=O)Nc2ccc(C)c(S(=O)(=O)N3CCCCC3)c2)cc1 | -1.11% | -2.06%
O=C(NCCc1ccccc1)C(c1cccs1)N(C(=O)CCl)c1ccc(Cl)cc1 (configuration not stated) | 22.9% | 52.8% (active)
Cc1ccc(C(=O)Nc2ccc3ccccc3c2)cc1 | -57.4% | 12.1%
Cc1ccc(C2CC(c3cccs3)=NN2C(=O)CSC2=NCCS2)cc1 (configuration not stated) | 17.9% | 16.1%
N=c1nc(SCCC(=O)O)ss1 | 14.4% | 51.7% (active)
Cc1ccc(NC(=O)C2CCN(C(=O)c3ccccc3C)CC2)nc1 | -5.97% | -11.5%
O=S(=O)(Cc1ccccc1Cl)NCCc1ccc(F)cc1 | -11.3% | -1.95%

Structure (SMILES) | inhibition [1] | inhibition [2]
N#Cc1c(NC(=O)CCCC(=O)O)sc2c1CCCCC2 | -8.88% | 44%
COc1ccc(S(=O)(=O)Nc2ccc(C)cn2)cc1 | -11.7% | -15.4%
CCOC(=O)c1[nH]c(=S)n(-c2ccccc2)c1C(=O)OCC | -1.17% | -17.4%
O=C(CCl)N(c1ccccc1)c1ccccc1 | 9.78% | 44.2%
Cc1ccc(S(=O)(=O)NNC(=O)c2sc(=S)n(C)c2C)cc1 | -4.43% | -17.1%
CCOC(=O)c1c(C)nn(-c2ccc(NC(=O)c3c(C)noc3C)cc2)c1C | 11.6% | 52.8% (active)
CC(C)(C)c1ccc(OC(=O)Nc2ccc(O)c(C(=O)O)c2)cc1 | 7.15% | 30.5%
CCN1C=CC(=C2C(=O)c3ccccc3C2=O)C=C1 | 42.3% (active) | 58.6% (active)
CC(C)Oc1ccc(S(=O)(=O)N2CCCCC2)cc1NC(=O)C1CCCC1 | 11.3% | 2.87%
Cc1ccc([N+](=O)[O-])cc1N(CC(=O)Nc1ccc(S(=O)(=O)Nc2cccc(C(F)(F)F)c2)cc1)S(C)(=O)=O | -13.7% | -3.19%
Cc1ccc(NC(=O)CSc2ncnc3ccccc23)cc1S(=O)(=O)N1CCCCCC1 | 12.7% | 20.7%
CC(C)c1ccc(/C=C/C(=O)N2CCCCCC2)cc1 | -73.2% | -26%
Cc1ccccc1C(=O)N1CCN(c2ccc(NC(=O)c3ccccc3[N+](=O)[O-])cc2)CC1 | -22% | 12.1%
Cc1sc2ncnc(N3CCC(C(=O)Nc4ccc(S(N)(=O)=O)cc4)CC3)c2c1C | -3.11% | 30.8%
COc1cccc(NC(=O)Nc2nnc(N3C(C)CCCC3C)s2)c1 (configuration not stated) | -51.2% | -7.93%
CC[n+]1cccc(-c2nc3ccccc3s2)c1 | 9.34% | 13%
CC(C)c1nnc(NC(=O)c2nc(S(=O)(=O)Cc3ccccc3F)ncc2Cl)s1 | 16.4% | 48% (active)
COc1ccc(NC(=O)COc2coc(CN3CCN(c4ccccc4)CC3)cc2=O)cc1 | -6.47% | -1.96%
O=C(CCl)Nc1ccccc1C(=O)NCc1ccccc1 | 0.94% | 42.9%
Cc1ccc2c(c1)sc(=NC(=O)c1cccs1)n2C | -58.3% | -3.83%
CC(C)OC(=O)c1ccc(NCc2cc(O)ccc2O)cc1Cl | 19.4% | 89.1% (active)
Cc1ccccc1N(Cc1cc(=O)[nH]c2ccccc12)C(=O)CCl | 44.6% (active) | 76.7% (active)
C[N+]1(CC2COC3(CCCCC3)O2)CCCC1 (configuration not stated) | -9.45% | -21.5%
Cc1ccc([C@@H]2C[C@H]3[C@@H](CN2S(=O)(=O)c2ccc(C)cc2)C(=O)C[C@@H](c2ccccc2F)N3S(=O)(=O)c2ccc(C)cc2)cc1 | -8.37% | -5.47%

Structure (SMILES) | inhibition [1] | inhibition [2]
Cc1ccc(NC(=O)C2CCN(S(=O)(=O)c3ccc(N4CCCC4=O)cc3)CC2)cc1Cl | 31% | 46.4%
CCNC(=O)C1(C)CCCN(Cc2csc(-c3ccccc3)n2)C1 (configuration not stated) | -30.6% | -4.83%
COc1cccc(Nc2nc(NCCO)c3ccccc3n2)c1 | -14.1% | 31.5%
Cc1ccc(-n2c(C)c([N+](=O)[O-])c3ccc(O)cc32)cc1 | 2.28% | 47.5% (active)
CC(C)CCSc1nc(N)c(C#N)cc1C#N | -75.7% | 17.8%
COc1ccc(-n2nc3cc(C)c(N)c(Br)c3n2)cc1 | -67.1% | -140%
COc1ccc(NC(=O)C2(C)Cc3c(-c4cccc(NC(C)=O)c4)ccnc3O2)cc1 (configuration not stated) | -10.6% | 1.6%
CCOc1ccc(NC(=O)c2ccccn2)cc1 | -15.2% | 25.7%
COC(=O)c1ccc2c(=O)[nH]c(COC(=O)c3[nH]c(C)c(C(C)=O)c3C)nc2c1 | -18.3% | 12.3%
Cc1cc(C(=O)COc2cccnc2[N+](=O)[O-])c(C)n1-c1ccccc1F | -54.6% | 62.7% (active)
COc1cc(C(O)c2nc(-c3ccncc3)cs2)ccc1F (configuration not stated) | 4.64% | 20.8%
C[C@@H]1CNCCN1c1ccc(N2CCN(Cc3ccccc3)[C@@H](C)C2)c(C#N)c1 | 15.5% | 17.3%
CCOc1ccc(-c2cc(CCCC(=O)N3CCN(c4ccc(OC)cc4)CC3)no2)cc1 | 4.64% | 18.6%
CCCCN1CC(COCc2ccccc2)Oc2cccc(NCc3cc(OC)c(OC)c(OC)c3)c2S1(=O)=O (configuration not stated) | -12.2% | 13.4%
COc1ccc(N2CCN(C3CCCN(S(=O)(=O)c4ccc(C)cc4C)C3)CC2)cc1 (configuration not stated) | -13% | 29.6%
CCCCCCCCN1C(=O)[C@H](CC(=O)NCCCC)C[C@@]2(C(=O)OCC)CCCC=C12 | -14% | -0.38%
COc1ccc(C(=O)NCCNc2nc3cc(C)cc(C)c3cc2C#N)c(OC)c1 | 3.31% | 86.2% (active)
CCOC(=O)C1=CCN(S(=O)(=O)c2ccc(C)cc2)C1c1ccccc1F (configuration not stated) | -19.3% | -7.88%
c1ccc(C2=Nn3c(nnc3-c3ccncc3)SC2)cc1 | -2.29% | 34.6%
O=C(O)/C=C/C(=O)N(CC1CCCO1)C1CC(=O)N(c2c(Cl)cccc2Cl)C1=O (configuration not stated) | -22.7% | -29.3%
Cc1c(CCC(=O)NCCCC(=O)O)c(=O)oc2cc3oc4c(c3cc12)CCCC4 | 47.5% (active) | 65% (active)
CCOC(=O)C(C(=O)OCC)C(Nc1cccc(Br)c1)c1ccccc1 (configuration not stated) | 8.47% | 19.3%
Cc1cccc(C(=O)Nc2ccc(CC(=O)O)cc2)c1 | -2.26% | 26.9%
